This is part of a sample that, as a whole, favours compounds with a hit. Of some 83,000 tested, about 20% had one in any assay.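 Values shown are percent growth following 48 h exposure of cells in 96-well plates to a single concentration of compound; below 10 was considered active.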 Unmarked numbers belong to inactive results. Calls of active or inactive are those of the source.

Holding throughout (experiment): NCI-60 one-dose screen, 48 h (100 = growth as untreated, 0 = no growth, -100 = all killed)
Common to all, as to conditions: 10 µM unless noted

The subject of experiment [1] is NCI-H23 lung.
Experiment [2] relates to NCI-H226 lung.
The test system of experiment [3] is NCI-H322M lung.
Experiment [4] deals with HOP-62 NSCLC.
Experiment [5] deals with NCI-H460 lung.
Experiment [6] concerns HOP-92 NSCLC.
Experiment [7] relates to NCI-H522 lung.
Experiment [8] concerns A549/ATCC NSCLC.
Experiment [9] concerns 786-0 renal.
Experiment [10] relates to COLO 205 colon.
Experiment [11] concerns DU-145 prostate.
The subject of experiment [12] is K-562 leukemia.
In experiment [13] the test system is MALME-3M melanoma.
The test system of experiment [14] is MDA-MB-231 breast.
Experiment [15] concerns RXF 393 renal.
The subject of experiment [16] is SF-268 CNS.
Experiment [17] concerns SF-539 CNS.
For experiment [18], the system named is UACC-257 melanoma.
Experiment [19] deals with M14 melanoma.
The test system of experiment [20] is SF-295 CNS.

With `O=S(=O)(NCCNc1nccc(-c2c(-c3ccc(F)cc3)nc3sccn23)n1)c1ccc(F)cc1`, the growth in experiment [1] is 78.7%; in [2], 72.8%; in [3], 77.4%; in [4], 84.4%; in experiment [5], 48.6%; in [6], 82.7%. In addition, the growth in [7] was 89.6%; in experiment [8], 49.3%; in experiment [9], 73.7%; in experiment [10] it was 58.8%; in experiment [11], 75.9%; in experiment [12], 56.7%. The growth in [13] is 76.8%; in experiment [14], 78.4%; in [15] it was 70%; in experiment [16], 79.2%; in [17], 102%; in [18], 102%. The growth in experiment [19] was 73.7%.
`c1ccc(-c2nc(N3CCNCC3)c3nc(-c4ccccc4)oc3n2)cc1`: the growth in experiment [1] was -56.6% (active); in experiment [2] it was -61.3% (active); in experiment [3], 82%; in experiment [4], -78.2% (active); in experiment [5], -73.7% (active); in [6], 42%. Besides, the growth is -82.1% (active) in [7]; -77.2% (active) in experiment [8]; -98.7% (active) in experiment [9]; -84% (active) in experiment [10]; -63.2% (active) in [11]; -10.7% (active) in experiment [12]. For the same compound, the growth in [13] is 91.8%; in experiment [14] it was -81% (active); in experiment [16], 36.1%; in [20], 91.2%; in experiment [17] it was -40% (active); in experiment [18], 105%. Moreover, the growth in [19] is 99.7%.
Consider `Cc1c(C(N)=O)sc2c1c(=O)n(Cc1ccccc1)c1nnc(Nc3ccccc3)n21`, for which the growth was 101% in [1]; 106% in [2]; 105% in [3]; 89.1% in [4]; 119% in experiment [5]; 101% in experiment [6]. Also, the growth in [7] is 87.1%; in [8] it was 94.4%; in experiment [9] it was 105%; in experiment [10], 101%; in experiment [11], 89.3%; in experiment [13], 110%. Also, the growth is 105% in experiment [14]; 113% in experiment [15]; 101% in experiment [16]; 104% in experiment [20]; 100% in experiment [17]; 92.3% in experiment [18]. Besides, in experiment [19], the growth was 101%.
Consider `C=COC(=O)CCCCCCCCC`, for which the growth in [1] is 108%; in [2], 107%; in experiment [3], 102%; in experiment [4], 120%; in experiment [5] it was 106%; in [6], 99%. The growth in [7] was 85.9%; in experiment [8], 108%; in experiment [9], 102%; in experiment [10], 111%; in experiment [11] it was 114%; in experiment [13], 104%. In addition, the growth in experiment [14] was 102%; in experiment [15], 106%; in experiment [16], 101%; in [20], 115%; in experiment [17], 113%; in [18], 107%. The growth in experiment [19] was 108%.
As for `Cn1c(=O)c2[nH]c(C3CC=CCC3)nc2n(C)c1=O` (configuration not stated), the growth in [1] is 98.2%; in [2] it was 103%; in experiment [3], 102%; in experiment [4], 90.5%; in [5] it was 109%; in experiment [6] it was 70.1%. In addition, the growth in [7] was 98%; in experiment [8], 106%; in experiment [9], 105%; in experiment [10], 97.4%; in experiment [11], 101%; in experiment [13] it was 107%. The growth in [14] is 94.6%; in experiment [15], 115%; in experiment [16] it was 96%; in experiment [20], 89.5%; in [18] it was 116%; in experiment [19], 111%.
For `Cc1ccc2nc(Cl)cc(=O)n2c1`, the growth in experiment [1] is 107%; in experiment [2], 108%; in [3] it was 116%; in experiment [4], 100%; in experiment [5] it was 113%; in [6] it was 104%. For the same compound, the growth in experiment [7] was 116%; in experiment [8], 113%; in experiment [9], 100%; in experiment [10] it was 108%; in experiment [11], 124%; in experiment [13] it was 135%. For the same compound, the growth in experiment [14] is 111%; in experiment [15], 117%; in [16], 114%; in experiment [20], 113%; in experiment [18], 112%; in [19], 104%.
Turning to `O=C(CSC1CCc2ccccc21)N/N=C/c1ccccc1O` (configuration not stated), the growth was 55.5% in experiment [1]; 67.7% in experiment [2]; 22.6% in [3]; 47.5% in experiment [4]; 30.9% in [5]; 77.4% in experiment [6]. In addition, the growth in experiment [7] is 7.47% (active); in experiment [8], 48.2%; in [9], 66.6%; in experiment [10] it was 45.7%; in experiment [11], 52.8%; in experiment [13], 53.3%. The growth in experiment [14] is 45.2%; in [15] it was 75.1%; in experiment [16] it was 39.5%; in experiment [17], 54.7%; in experiment [19], 47.4%.
For the compound `O=C(CSc1nc2ccccc2[nH]1)Nc1ccc(-c2nc3ccccc3s2)c(Cl)c1`, the growth was -32.5% (active) in experiment [1]; 40.3% in [2]; 64.9% in [3]; 10.2% in experiment [4]; -4.98% (active) in experiment [5]; -11.9% (active) in experiment [6]. Besides, the growth in experiment [7] was -9.43% (active); in experiment [8], -33.7% (active); in experiment [9] it was -72.9% (active); in [10] it was 19.5%; in [12], 20.4%; in experiment [13], 2.26% (active). The growth in [14] is -36.8% (active); in [15] it was 21.8%; in experiment [20], 3.63% (active); in experiment [17], -88.6% (active); in experiment [18] it was 16%; in experiment [19], -58.1% (active).
In the case of `COc1cc(Nc2ncccc2C(=O)NCc2cn(Cc3cccc(Oc4ccccc4)c3)nn2)cc(OC)c1`, the growth in experiment [1] is 66.2%; in experiment [2] it was 91.7%; in experiment [3], 65.2%; in [4], 56.6%; in [5], 20.2%; in experiment [6] it was 108%. The growth is 5.73% (active) in [7]; 38.6% in [8]; 51% in [9]; 38.3% in experiment [10]; 68.9% in [11]; 56.1% in [13]. For the same compound, the growth in [14] is 26.3%; in experiment [15], 64.2%; in [16] it was 47.2%; in [20] it was 28.3%; in experiment [17], 38.5%; in experiment [18], 74%. For the same compound, the growth in [19] was 31.2%.
As for `Cc1cccc(/C=N/Nc2cc(C)c3cccc(C)c3n2)n1`, the growth in [1] was 94.3%; in experiment [2], 86.9%; in [3] it was 100%; in experiment [4] it was 110%; in experiment [5], 92.9%; in experiment [6], 75.5%. The growth in experiment [7] is 87%; in experiment [8], 87.8%; in experiment [9] it was 107%; in experiment [10] it was 96.2%; in experiment [11], 101%; in [12], 69.8%. Besides, the growth is 90.4% in experiment [14]; 98.2% in experiment [15]; 101% in experiment [16]; 88% in [17]; 80% in [18]; 98.4% in experiment [19].
As for `CCCCOc1ccc(/C=C2/SC(N3CCCC3)=NC2=O)cc1`, the growth in [1] is 98.8%; in [2], 85.5%; in experiment [3], 98.8%; in experiment [4], 99.3%; in experiment [5], 99%; in [6], 86.8%. The growth in [7] is 82.4%; in [8] it was 94.7%; in [10] it was 104%; in [11] it was 80.9%; in experiment [12], 82%; in experiment [13], 97.9%. In addition, the growth in experiment [14] is 95.6%; in [15], 90.9%; in [16], 98.7%; in experiment [20] it was 93.8%; in [17] it was 87.9%; in experiment [18], 102%. The growth in experiment [19] was 95.4%.
For the compound `CC(=O)Oc1cccc(S(=O)(=O)n2cc(C(=O)C(=O)Nc3ccncc3)c3ccccc32)c1`, the growth in experiment [1] was 62.6%; in experiment [2], 73.6%; in experiment [3], 92.3%; in [4], 87.2%; in experiment [5], 82.1%; in [6], 70.5%. For the same compound, the growth is 63.9% in experiment [7]; 72.7% in experiment [8]; 91.2% in experiment [9]; 100% in [10]; 104% in [11]; 90.4% in experiment [13]. The growth was 66.1% in experiment [14]; 90.8% in experiment [15]; 103% in experiment [16]; 58.5% in experiment [20]; 86.7% in experiment [17]; 93.9% in experiment [18]. Further, the growth in experiment [19] is 102%.

The values are drawn from PubChem BioAssay (NCI).
